Experimental data from PubChem BioAssay (NCATS).
A number with no mark means an inactive call. Inconclusive results are not listed. The list shows a part of the results. Where a call stands in place of a potency, no number is given. The source made the active and inactive calls. Unless noted, the call rests on the fitted dose curve; in most records, active means well fitted curve in the direction sought with a large enough effect; inconclusive means small, poorly fitted or top-dose-only effect, or another doubt; inactive means no such curve, though single readings can be large; an effect the other way counts as inactive or inconclusive.

Columns and labels:
[1] = target: Rap guanine nucleotide exchange factor 3 (Homo sapiens) (UniProt O95398); test: Confirmatory qHTS for antagonist of cAMP-regulated guanine nucleotide exchange factor 3 (EPAC1) (AID 1645880); details: EPAC1 Rap1B-BODIPY-GDP exchange, fluorescence; activity, negative = inhibition: at 115 µM (top of the series); further: nearly all actives have a fitted effect of over 55% in size; further: potency means the concentration at half of the fitted maximal effect
Method in brief: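 Released BODIPY-GDP fluoresces less than Rap1-bound BODIPY-GDP; the signal is followed at 480/540 nm at 5-min intervals over 30 min, after 5 min at room temperature. Reactions contain 100 nM EPAC1, 250 nM RAP1B-BODIPY-GDP and 50 uM GDP; results are normalized to ATA and DMSO.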

[2] = target: Rap guanine nucleotide exchange factor 3 (Homo sapiens) (UniProt O95398); test: Counterscreen qHTS for antagonist of cAMP-regulated guanine nucleotide exchange factor 3 (EPAC1) (AID 1645888)
Method in brief: (§1)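 Measured: fluorescence of BODIPY-GDP bound to Rap1B, which falls as exchange proceeds. Conditions include 50 uM competing GDP, 5 and 30 min reads, and a later cAMP challenge for antagonist detection.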

[3] = target: Bifunctional 3'-5' exonuclease/ATP-dependent helicase WRN (Homo sapiens) (UniProt Q14191); test: qHTS for Inhibitors of WRN Helicase: Confirmatory Assay for Cherry-picked Compounds. (AID 720497); details: WRN helicase DNA unwinding, fluorescence kinetic; further: potency means the concentration at half of the fitted maximal effect; nearly all actives have a fitted effect of over 65% in size
Method in brief: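 Compound and 20 nM WRN incubated 15 min, RT. Forked duplex (100 nM) plus ATP (2 mM) added. Fluorescence monitored kinetically and normalized to controls.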

[4] = qHTS for Inhibitors of WRN Helicase: Thiazole Orange DNA Binding Counterscreen (AID 720499);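 further: drop in dye fluorescence marks compound binding to DNA; nearly all actives have a fitted effect of over 60% in size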
Method in brief: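 To exclude WRN hits acting through DNA binding, fluorescence of 100 nM thiazole orange bound to 50 nM unlabeled DNA is read (ex 480, em 530 nm) 15 min after compound addition at room temperature.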

[5] = target: RecQ-like DNA helicase BLM (Homo sapiens) (UniProt P54132); test: qHTS for Inhibitors of WRN Helicase: BLM Helicase Counterscreen for WRN Inhibitors (AID 720503); details: Recombinant BLM helicase DNA unwinding, red fluorescence; further: potency means the concentration at half of the fitted maximal effect; nearly all actives have a fitted effect of over 60% in size
Method in brief: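 1 nM BLM, Tris pH 8.0/NaCl/MgCl2/DTT/Tween-20; cpd preinc 15 min RT; start w/ 100 nM DNA + 2 mM ATP final; fluorescence (ex 525/em 598) two reads 15 min apart; normalized to enzyme-free and DMSO controls.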

[6] = target: Rap guanine nucleotide exchange factor 4 (Homo sapiens) (UniProt Q8WZA2); test: Confirmatory qHTS for antagonist of cAMP-regulated guanine nucleotide exchange factor 4 (EPAC2) (AID 1645885); further: nearly all actives have a fitted effect of over 25% in size
[7] = target: Tumor susceptibility gene 101 protein (Homo sapiens) (UniProt Q99816); test: qHTS Assay for Iinhibitors of HIV-1 Budding by Blocking the Interaction of PTAP/TSG101: Hit Validation (AID 651600); further: nearly all actives have a fitted effect of over 70% in size
Method in brief: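 Measuring PTAP–Tsg101 interaction by FP: protein at 10 uM and fluorescent peptide at 50 nM (final), buffer 10 mM HEPES pH 7.5 with 0.15 M NaCl, 3 mM EDTA, 0.1 mM TCEP, 0.01% Tween 20; 20 min incubation, r.t.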

[8] = target: Rap guanine nucleotide exchange factor 3 (Homo sapiens) (UniProt O95398); test: Counterscreen qHTS for agonist of cAMP-regulated guanine nucleotide exchange factor 3 (EPAC1) (AID 1645889); further: potency means the concentration at half of the fitted maximal effect; nearly all actives have a fitted effect of over 40% in size
Method in brief: as §1

[9] = target: Lysosomal acid glucosylceramidase (Homo sapiens) (UniProt P04062); test: Glucocerebrosidase-p2 (AID 348; in the data active means potency below about 10 µM; further: potency means the concentration at half of the fitted maximal effect); details: purified GBA, blue fluorogenic substrate, 40 min
Method in brief: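 Normal human glucocerebrosidase (0.2 nM) with blue fluorogenic substrate (80 uM final) in citrate/phosphate pH 5.9 with 10mM sodium taurocholate, 0.01% tween-20; 40 min RT, NaOH/glycine stop; fluorescence Ex 365/Em 440; AC50 from a titration from 0.6 nM upwards.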

[10] = AP1 Signaling Pathway (AID 357; active means well fitted curve in either direction with a large enough effect, not every such curve was filed as active;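 further: ME-180 reporter cells stimulated with EGF at its EC50 level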); details: ME-180 (cervical carcinoma) AP-1-bla reporter, EGF-induced, beta-lactamase ratio, 5 h; at 7.69 µM (top of the series) unless noted
Method in brief: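 Beta-lactamase reporter under AP-1 response element, ME-180 background. Stimulus: EC50 EGF. Compound exposure 5 h, 37 °C. Detection: CCF4, 2.5 h RT, 460/530 nm. Values: AC50 from titration.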

[11] = target: Cytochrome P450 1A2 (Homo sapiens) (UniProt P05177); test: p450-cyp1a2 (AID 410; calls by dose curve; further: potency means the concentration at half of the fitted maximal effect)
Method in brief: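 20nM CYP1A2, 100uM Luciferin-ME (=Km), 100mM KPO4; cpd 10 min RT; +NADPH regen, 60 min RT; stop/detect 20 min; luminescence. Normalized to furafylline 57 uM = full inhibition.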

[12] = NFAT Signaling Pathway (AID 444; active means well fitted curve in either direction with a large enough effect, not every such curve was filed as active;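 further: carbachol stimulus at about its EC50 of 1 µM final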); details: Jurkat NFAT-bla M1, carbachol, beta-lactamase ratio, 5 h; at 7.69 µM (top of the series) unless noted
Method in brief: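 Jurkat cells carrying an NFAT-driven β-lactamase reporter and co-transfected muscarinic M1 receptor were treated with compound plus carbachol (1 uM final, an EC50 level) for 5 h at 37 °C. CCF4 loading followed for 1 h at RT; 460/530 nm ratio gave %activity.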

[13] = Stat Signaling Pathway (AID 446; active means well fitted curve in either direction with a large enough effect, not every such curve was filed as active;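 further: ME-180 cervical cancer cells given 40 pM IL-6 alongside compound; SIE-controlled beta-lactamase reporter measured as 460/530 nm FRET emission ratio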)
Method in brief: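 Emission at 460 and 530 nm (excitation 405 nm) reports SIE-controlled beta-lactamase in ME-180 cells. Cells received compound with 40 pM IL-6 for 5 hrs at 37 C; data scaled between 300 pM IL-6 and 125 nM JAK-inhibitor controls.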

[14] = target: Glucocorticoid receptor (Homo sapiens) (UniProt P04150); test: GR-GFP Redistribution (AID 450;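 active means compounds whose dose series gives a full or clear partial fitted curve of increased nuclear translocation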; further: potency means the concentration at half of the fitted maximal effect); details: U2OS GR-GFP nuclear translocation, laser cytometry, 2 h
[15] = target: Glucocorticoid receptor (Homo sapiens) (UniProt P04150); test: GR-EFC Redistribution (AID 451; calls by dose curve; further: potency means the concentration at half of the fitted maximal effect); details: CHO-K1 GR-EFC translocation, beta-gal luminescence, 2 h
Method in brief: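 CHO-K1 cells stably expressing nuclear-localized β-gal enzyme acceptor and GR fused C-terminally to the enzyme donor fragment; ligand-driven nuclear translocation restores β-gal by complementation. Compounds titrated up to 46 uM final, 2 h at 37 °C; luminescence read.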

[16] = target: Mitogen-activated protein kinase 10 (Mus musculus) (UniProt Q61831); test: JNK3 AlphaScreen Assay (AID 530; active means well fitted curve in either direction with a large enough effect, not every such curve was filed as active;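 further: kinase came from lysate of stimulated human HepG2 cells; signal reports phosphorylation of biotinylated GST-cJun 1-79 at Ser73 with 10 µM ATP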)
Method in brief: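 Biotinylated GST-cJun(1-79) served as substrate for JNK3 in HepG2 lysates stimulated with IL-1beta and TNF-alpha. ATP was 10 uM final, pH 7.6. Ser73 phosphorylation was quantified by AlphaScreen (680 nm excitation).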

[17] = target: Cytochrome P450 3A4 (Homo sapiens) (UniProt P08684); test: qHTS Assay for Inhibitors and Substrates of Cytochrome P450 3A4 (AID 884); further: potency means the concentration at half of the fitted maximal effect; nearly all actives have a fitted effect of over 50% in size
Method in brief: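 Luminescent readout of luciferin produced by CYP3A4 (20 nM) dealkylation of Luciferin-PPXE, 25 uM (its KM). NADPH-driven reaction ran 60 min at RT after 10 min compound preincubation; data scaled to 57 uM ketoconazole as 100% inhibition.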

[18] = target: Cytochrome P450 2D6 (Homo sapiens) (UniProt P10635); test: qHTS Assay for Inhibitors and Substrates of Cytochrome P450 2D6 (AID 891); further: potency means the concentration at half of the fitted maximal effect; nearly all actives have a fitted effect of over 60% in size
Method in brief: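 Luminescent read-out of luciferin formed by 5 nM human CYP2D6 demethylating 30 uM Luciferin-ME EGE (Km level) over 60 min at room temperature after NADPH regeneration addition. Data normalized to full inhibition by 1.43 uM quinidine.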

[19] = target: Dual specificity protein kinase CLK4 (Homo sapiens) (UniProt Q9HAZ1); test: qHTS Assay for Inhibitors of CDC-like Kinase 4 (ADP-FP Assay) (AID 1795);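 further: recombinant human CLK4 phosphorylating RS repeat peptide at 1 µM ATP; nearly all actives have a fitted effect of over 60% in size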
Method in brief: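 Kinase activity was followed as ADP output, converted from fluorescence polarization with a calibration curve. Reactions ran one hour at low ATP (1 uM) with RS peptide substrate.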

Chain of Rap guanine nucleotide exchange factor 4 (Homo sapiens) (Q8WZA2 whole entry, looked up): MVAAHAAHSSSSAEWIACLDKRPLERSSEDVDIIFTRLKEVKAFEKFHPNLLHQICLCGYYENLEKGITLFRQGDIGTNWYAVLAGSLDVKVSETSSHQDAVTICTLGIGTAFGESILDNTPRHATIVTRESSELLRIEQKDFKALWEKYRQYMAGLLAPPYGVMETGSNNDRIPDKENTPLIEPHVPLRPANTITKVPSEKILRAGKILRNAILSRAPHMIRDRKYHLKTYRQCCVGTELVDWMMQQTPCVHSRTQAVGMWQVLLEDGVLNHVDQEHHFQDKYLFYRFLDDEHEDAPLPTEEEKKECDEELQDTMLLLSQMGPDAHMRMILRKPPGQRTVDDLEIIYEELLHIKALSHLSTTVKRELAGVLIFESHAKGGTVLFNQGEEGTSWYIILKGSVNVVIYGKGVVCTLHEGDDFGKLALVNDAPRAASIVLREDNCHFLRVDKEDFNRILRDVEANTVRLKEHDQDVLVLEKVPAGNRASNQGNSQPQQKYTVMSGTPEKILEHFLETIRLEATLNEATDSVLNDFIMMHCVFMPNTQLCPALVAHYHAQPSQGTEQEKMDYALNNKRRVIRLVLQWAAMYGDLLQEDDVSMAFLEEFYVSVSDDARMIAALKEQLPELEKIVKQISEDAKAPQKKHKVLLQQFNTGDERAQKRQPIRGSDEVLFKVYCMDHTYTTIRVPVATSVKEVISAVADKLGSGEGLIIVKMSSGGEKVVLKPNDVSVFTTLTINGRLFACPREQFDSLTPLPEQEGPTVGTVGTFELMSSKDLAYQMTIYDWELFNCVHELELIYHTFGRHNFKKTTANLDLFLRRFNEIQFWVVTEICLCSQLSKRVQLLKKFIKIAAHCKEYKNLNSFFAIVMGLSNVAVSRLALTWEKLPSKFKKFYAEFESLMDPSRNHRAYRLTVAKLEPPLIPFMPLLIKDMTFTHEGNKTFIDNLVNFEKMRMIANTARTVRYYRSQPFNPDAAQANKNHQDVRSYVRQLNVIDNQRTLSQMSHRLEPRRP
Chain of Rap guanine nucleotide exchange factor 3 (Homo sapiens) (O95398 whole entry, looked up): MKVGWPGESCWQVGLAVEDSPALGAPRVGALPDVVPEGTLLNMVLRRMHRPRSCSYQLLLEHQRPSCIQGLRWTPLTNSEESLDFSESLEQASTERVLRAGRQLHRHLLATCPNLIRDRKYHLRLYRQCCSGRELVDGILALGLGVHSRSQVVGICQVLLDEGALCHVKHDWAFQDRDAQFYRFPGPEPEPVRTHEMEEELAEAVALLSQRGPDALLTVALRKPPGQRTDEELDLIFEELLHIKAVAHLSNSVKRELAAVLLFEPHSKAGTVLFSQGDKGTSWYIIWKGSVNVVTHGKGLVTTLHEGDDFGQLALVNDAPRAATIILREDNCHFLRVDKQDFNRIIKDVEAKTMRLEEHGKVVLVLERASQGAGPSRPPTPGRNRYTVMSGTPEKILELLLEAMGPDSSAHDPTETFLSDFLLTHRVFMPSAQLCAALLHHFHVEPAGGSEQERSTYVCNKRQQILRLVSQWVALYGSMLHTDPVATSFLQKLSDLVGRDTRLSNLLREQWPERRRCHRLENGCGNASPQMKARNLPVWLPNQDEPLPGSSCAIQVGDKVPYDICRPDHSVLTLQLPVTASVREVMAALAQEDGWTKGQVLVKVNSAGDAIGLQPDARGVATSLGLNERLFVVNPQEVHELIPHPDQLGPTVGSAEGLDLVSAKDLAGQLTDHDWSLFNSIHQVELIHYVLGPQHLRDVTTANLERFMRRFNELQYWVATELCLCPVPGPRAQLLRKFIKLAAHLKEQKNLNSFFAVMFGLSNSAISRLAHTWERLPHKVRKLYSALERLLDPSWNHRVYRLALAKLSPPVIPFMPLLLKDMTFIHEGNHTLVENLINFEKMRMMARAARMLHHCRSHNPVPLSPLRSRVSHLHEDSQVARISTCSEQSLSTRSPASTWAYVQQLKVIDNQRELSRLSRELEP
Chain of Glucocorticoid receptor (Homo sapiens) (P04150 whole entry, looked up, the tested form may be a part): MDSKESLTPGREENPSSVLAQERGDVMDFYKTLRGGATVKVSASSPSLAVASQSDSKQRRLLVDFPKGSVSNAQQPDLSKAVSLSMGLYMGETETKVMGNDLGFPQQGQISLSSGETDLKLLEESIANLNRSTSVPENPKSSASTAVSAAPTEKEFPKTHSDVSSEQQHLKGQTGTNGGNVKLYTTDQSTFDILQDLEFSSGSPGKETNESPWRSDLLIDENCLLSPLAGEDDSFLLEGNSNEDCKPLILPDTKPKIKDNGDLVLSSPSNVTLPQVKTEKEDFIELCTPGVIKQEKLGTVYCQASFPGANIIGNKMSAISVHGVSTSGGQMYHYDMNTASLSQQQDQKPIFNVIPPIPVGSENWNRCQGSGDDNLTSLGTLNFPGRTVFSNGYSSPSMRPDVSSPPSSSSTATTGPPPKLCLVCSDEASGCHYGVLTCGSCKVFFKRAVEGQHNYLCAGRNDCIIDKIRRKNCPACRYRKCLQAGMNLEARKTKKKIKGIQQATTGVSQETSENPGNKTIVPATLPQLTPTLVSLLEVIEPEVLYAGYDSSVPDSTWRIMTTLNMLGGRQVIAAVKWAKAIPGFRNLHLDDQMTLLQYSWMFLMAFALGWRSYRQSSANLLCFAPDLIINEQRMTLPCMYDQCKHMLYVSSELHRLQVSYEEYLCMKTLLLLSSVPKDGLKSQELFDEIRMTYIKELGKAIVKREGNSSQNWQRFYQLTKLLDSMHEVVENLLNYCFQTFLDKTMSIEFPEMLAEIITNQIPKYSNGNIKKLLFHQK
Chain of Tumor susceptibility gene 101 protein (Homo sapiens) (Q99816 whole entry, looked up): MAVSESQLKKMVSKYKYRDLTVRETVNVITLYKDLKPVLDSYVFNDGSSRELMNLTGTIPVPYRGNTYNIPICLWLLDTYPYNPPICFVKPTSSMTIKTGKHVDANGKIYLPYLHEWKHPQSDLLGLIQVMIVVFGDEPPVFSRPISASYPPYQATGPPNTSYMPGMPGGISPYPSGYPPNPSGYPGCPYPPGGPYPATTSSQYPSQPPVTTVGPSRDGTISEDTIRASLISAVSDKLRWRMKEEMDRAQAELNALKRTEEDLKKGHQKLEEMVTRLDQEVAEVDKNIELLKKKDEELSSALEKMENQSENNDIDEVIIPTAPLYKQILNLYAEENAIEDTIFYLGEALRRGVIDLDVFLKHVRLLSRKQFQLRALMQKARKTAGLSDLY
Chain of Cytochrome P450 1A2 (Homo sapiens) (P05177 whole entry, looked up): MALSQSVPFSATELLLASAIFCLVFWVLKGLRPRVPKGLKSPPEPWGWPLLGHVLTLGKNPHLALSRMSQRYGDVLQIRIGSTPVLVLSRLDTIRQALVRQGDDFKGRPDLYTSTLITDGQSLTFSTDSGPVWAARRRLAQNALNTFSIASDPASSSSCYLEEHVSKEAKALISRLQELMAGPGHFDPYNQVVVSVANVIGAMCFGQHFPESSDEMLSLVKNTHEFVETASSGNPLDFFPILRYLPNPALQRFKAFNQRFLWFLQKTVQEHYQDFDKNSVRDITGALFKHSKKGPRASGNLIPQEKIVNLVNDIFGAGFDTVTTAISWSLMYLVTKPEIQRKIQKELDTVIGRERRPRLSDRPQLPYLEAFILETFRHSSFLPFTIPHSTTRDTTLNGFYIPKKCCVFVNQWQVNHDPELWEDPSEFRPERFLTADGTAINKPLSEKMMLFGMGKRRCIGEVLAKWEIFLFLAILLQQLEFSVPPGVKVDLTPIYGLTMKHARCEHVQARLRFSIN
Chain of Lysosomal acid glucosylceramidase (Homo sapiens) (P04062 whole entry, looked up): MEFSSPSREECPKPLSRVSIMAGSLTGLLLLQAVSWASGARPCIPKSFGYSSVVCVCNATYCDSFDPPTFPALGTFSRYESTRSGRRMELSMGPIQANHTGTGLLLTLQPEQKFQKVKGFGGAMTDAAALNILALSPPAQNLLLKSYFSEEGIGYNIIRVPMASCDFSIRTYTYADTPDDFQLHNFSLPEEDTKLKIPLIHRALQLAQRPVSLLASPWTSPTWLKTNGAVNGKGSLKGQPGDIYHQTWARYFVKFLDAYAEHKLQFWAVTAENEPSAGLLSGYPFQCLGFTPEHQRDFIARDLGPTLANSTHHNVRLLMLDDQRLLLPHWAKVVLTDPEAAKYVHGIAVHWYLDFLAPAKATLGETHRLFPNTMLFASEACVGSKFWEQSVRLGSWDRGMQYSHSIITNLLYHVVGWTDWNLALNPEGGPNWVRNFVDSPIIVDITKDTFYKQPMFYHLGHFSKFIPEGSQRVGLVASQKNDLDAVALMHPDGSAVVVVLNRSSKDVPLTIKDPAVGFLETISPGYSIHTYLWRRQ
Chain of Cytochrome P450 2D6 (Homo sapiens) (P10635 whole entry, looked up): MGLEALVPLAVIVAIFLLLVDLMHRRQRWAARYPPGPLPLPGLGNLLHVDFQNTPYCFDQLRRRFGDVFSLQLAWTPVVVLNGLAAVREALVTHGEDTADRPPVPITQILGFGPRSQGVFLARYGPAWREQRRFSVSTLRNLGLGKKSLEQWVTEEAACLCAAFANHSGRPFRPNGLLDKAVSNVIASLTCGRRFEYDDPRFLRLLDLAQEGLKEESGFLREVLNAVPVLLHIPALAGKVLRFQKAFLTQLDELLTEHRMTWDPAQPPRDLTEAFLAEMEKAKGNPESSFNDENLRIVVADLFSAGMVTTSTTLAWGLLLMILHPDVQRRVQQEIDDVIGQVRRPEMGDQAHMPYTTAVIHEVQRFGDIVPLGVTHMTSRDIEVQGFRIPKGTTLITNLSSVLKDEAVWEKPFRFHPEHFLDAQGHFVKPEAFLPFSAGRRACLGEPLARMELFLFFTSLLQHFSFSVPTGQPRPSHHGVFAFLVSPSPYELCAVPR

With `c1ccc(Oc2nc(-c3cccnc3)nc3ccccc23)cc1` the Potency [1] was “inactive” and the Potency [2] was “inactive”.

In the case of `COc1cccc(/C=N/NC(=O)c2[nH]nc3c2CCc2ccccc2-3)c1O`, the Potency [3] is reported as 21.5 µM (active), the outcome [4] is reported as “inactive” and the Potency [5] is reported as 6.81 µM (active). For the same molecule, the Potency [1] was 33.8 µM (active), the Potency [6] was “inactive” and the Potency [2] was “inactive”.

With `Cc1ccc2c(c1)N(Cc1cccc(F)c1)C(=O)C(C)O2` (configuration not stated) the Potency [1] was “inactive” and the Potency [2] was “inactive”.

In the case of `COC(=O)c1ccccc1-c1c2ccc(=N)cc-2oc2cc(N)ccc12`, the Potency [1] is reported as “inactive” and the Potency [2] is reported as “inactive”.

For `O=[N+]([O-])/C=C/c1cn(Cc2ccc(Cl)cc2)c2ccccc12`, the Potency [1] was “inactive” and the Potency [2] was “inactive”.

For `COc1ccc(C(=O)Nc2nc(-c3ccc([N+](=O)[O-])cc3)c(-c3ccc(OC)cc3)s2)cc1`, the Potency [7] was “inactive”, the Potency [1] was “inactive” and the Potency [6] was “inactive”. For the same molecule, the Potency [2] was “inactive” and the Potency [8] was 63.1 µM (active).

In the case of `Fc1ccc(Nc2cncc(-c3ccsc3)c2)cc1Cl`, the Potency [1] is reported as 75.7 µM (active) and the Potency [2] is reported as “inactive”.

For `CCOCCCNc1nc2c(C)cccn2c(=O)c1/C=C1\SC(=S)N(CC(C)C)C1=O`, the Potency [1] was “inactive” and the Potency [2] was “inactive”.

In the case of `CCN(CC)c1ccc(/C=C/C(=O)c2ccc(Br)cc2)cc1`, the Potency [7] is reported as “inactive”, the Potency [1] is reported as “inactive” and the Potency [6] is reported as “inactive”. The activity change, negative = inhibition [2] was 192% [at 30.8 µM] and the Potency [8] was 14.1 µM (active).

With `O=[N+]([O-])c1c(Nc2ccccn2)cc(Cl)c2nonc12` the Potency [1] was “inactive” and the Potency [2] was “inactive”.

With `CCOc1ccc(-c2nn(-c3ccccc3)cc2/C=C2\SC(=S)N(C3CCS(=O)(=O)C3)C2=O)cc1` (configuration not stated) the Potency [1] was “inactive” and the Potency [2] was “inactive”.

In the case of `CCCCn1nnnc1C(c1cc2ccccc2o1)N1CCCCC1` (configuration not stated), the Potency [1] is reported as “inactive” and the Potency [2] is reported as “inactive”.

For `CCNc1ncc2nc(-c3cccs3)c(=O)n(CCC#N)c2n1`, the Potency [9] was greater than 11.4 µM, the activity change, negative = inhibition [10] was -3.58% and the Potency [11] was 3.16 µM (active). For the same molecule, the activity change, negative = inhibition [12] was -2.96%, the outcome [13] was “inactive” and the Potency [14] was greater than 9.22 µM. For the same molecule, the Potency [15] was greater than 46 µM, the Potency [16] was “inactive” and the Potency [17] was 6.31 µM (active). The Potency [18] was 1.26 µM (active), the Potency [19] was “inactive” and the Potency [1] was “inactive”. For the same molecule, the Potency [6] was “inactive”.
